A selection: hits, their analogues and other compounds. The true share with any hit is near 10%.
GPT2 inh – Primary qHTS assay for inhibitors of Glutamate pyruvate transaminase 2 (GPT2). Recombinant GPT2, coupled pyruvate oxidase/HRP Amplex Red fluorescence. actives 0.25% (n = 100,000). Potency, µM (top dose mostly 57.7 µM), for inactives: top-dose activity change, negative = inhibition, hits mostly inhibitors. AID 1671188, 2021. Alanine aminotransferase 2 (Homo sapiens), Q8TD30; also: % is scaled to controls: 0 for no effect and ±100 for the full control effect; nearly all actives have a fitted effect of over 60% in size
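GPT2 10ng/uL, a-KG 250uM, L-Ala 2mM, HEPES pH7.5 + 0.0001% Tween; 30 min RT. Then Amplex mix (PO/HRP/ThPP), 30 min RT dark, fluorescence. AOA 50uM used as positive control.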
HEK293 tox – Cytotoxic Profiling in HEK 293 Cell Line of Diverse Libraries Using Quantitative High-Throughput Screening. HEK 293 viability, ATP luminescence (CellTiter-Glo), 48-72 h. Potency, µM (titrated, usually from 115 µM), for inactives: at the highest dose activity change, negative = cytotoxicity, actives largely listed as inhibitors. actives 6.6% (n = 94,000). AID 1345083, 2018; also: % is scaled to controls: 0 for no effect and ±100 for the full control effect; nearly all actives have a fitted effect of over 60% in size
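HEK 293 seeded at 250 cells/well receive compound via pintool. After 48 or 72 hr at 37 degree Celsius, 5% CO2 and 95% humidity, CellTiter-Glo is dispensed and luminescence read following 10 min at room temperature.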
NPR1 antag – Natriuretic polypeptide receptor (hNpr1) antagonism - Primary qHTS; Atrial natriuretic peptide receptor 1 (Homo sapiens), P16066; Potency, µM (top dose mostly 46.3 µM), without a hit: top-dose activity change, negative = inhibition, hits mostly inhibitors; HEK293 hNpr1 GloSensor cGMP, ANP-stimulated luminescence; actives 1.6% (n = 76,000); calls by dose curve; also: % is scaled to controls: 0 for no effect and ±100 for the full control effect; nearly all actives have a fitted effect of over 60% in size
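Compound pre-incubated 30 min at room temperature on GloSensor-loaded HEK293 cells stably carrying hNpr1 and the pGS-40F cGMP biosensor. Stimulation uses hNppA at 0.1 nM final; luminescence is taken at baseline and 20 min post-agonist.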
NIH3T3 tox – Cytotoxic Profiling in NIH 3T3 Cell Line of Diverse Libraries Using Quantitative High-Throughput Screening. NIH 3T3 viability, CellTiter-Glo ATP luminescence, 48-72 h. actives 4.3% (n = 94,000). AID 1345082, 2018. Potency, µM (titrated, usually from 96.7 µM), inactives show top-dose activity change, negative = cytotoxicity, actives largely listed as inhibitors; also: % is scaled to controls: 0 for no effect and ±100 for the full control effect; nearly all actives have a fitted effect of over 55% in size
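Viability of NIH 3T3 cells after 48 or 72 hr compound treatment at 37 °C was assessed by CellTiter-Glo, with luminescence imaged following a 10 min room-temperature step.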
FLuc inh – Firefly luciferase inhibition profiling of diverse chemical library using quantitative high-throughput screening. AID 1347043, 2019. actives 2.5% (n = 76,000). purified P. pyralis luciferase, luminescence, biochemical. Potency, µM (series often up to 115 µM), actives largely listed as inhibitors. Luciferin 4-monooxygenase (Photinus pyralis), P08659; also: % is scaled to controls: 0 for no effect and ±100 for the full control effect; nearly all actives have a fitted effect of over 65% in size
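FLuc 10nM, D-luciferin 10uM, ATP 10uM, Mg acetate 10mM, Tris acetate pH 7.5, Tween/BSA; cpd qHTS; enzyme added last; CCD luminescence.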
NPR1 antag cnf – Natriuretic polypeptide receptor (hNpr1) antagonism - Confirmation; shares compounds with NPR1 antag; HEK293 hNpr1 cGMP GloSensor luminescence, ANP-stimulated; Potency, µM (series often up to 57.6 µM), inactives show at the top dose activity change, negative = inhibition, actives largely listed as inhibitors; actives 76% (n = 1,400); calls by dose curve; also: nearly all actives have a fitted effect of over 70% in size
NPR2 antag – Natriuretic polypeptide receptor (hNpr2) antagonism - Subtype selectivity assay. HEK293 hNpr2 GloSensor cGMP luminescence, CNP-stimulated. actives 67% (n = 1,400). Potency, µM (titrated, usually from 57.6 µM), inactives show at the top dose activity change, negative = inhibition, usual class: inhibitors. shares compounds with NPR1 antag; calls by dose curve; also: nearly all actives have a fitted effect of over 70% in size
FLuc counter – Natriuretic polypeptide receptor (hNpr1) antagonism - Confirmation firefly luciferase (FLuc) inhibition counterscreen; shares compounds with NPR1 antag; purified FLuc enzyme, luminescence, Km substrate; Potency, µM (doses to about 57.6 µM), for inactives: at the highest dose activity change, negative = inhibition, hits mostly inhibitors; actives 0.7% (n = 1,400); AID 1347047, 2019; also: 0% is about no effect
GloSensor ctrl – Natriuretic polypeptide receptor (hNpr1) antagonism - Counterscreen GloSensor control cell line. shares compounds with NPR1 antag. HEK293 GloSensor cGMP, SNP-stimulated, luminescence. Potency, µM (doses to about 57.6 µM), for inactives: top-dose activity change, negative = inhibition, most hits filed as inhibitors. actives 69% (n = 1,400). AID 1347051, 2019; calls by dose curve; also: % is scaled to controls: 0 for no effect and ±100 for the full control effect; nearly all actives have a fitted effect of over 70% in size
* hit, by the source's call; i = inactive; ? = inconclusive; nt = not tested or not shown; [ ] = dose if it differs, or a comment. Unless noted, calls follow the shape of the dose curve; as a rule, active = well fitted curve in the direction sought with a large enough effect; inconclusive = small, poorly fitted or top-dose-only effect, or another doubt; inactive = no such curve, though single readings can be large; an effect the other way counts as inactive or inconclusive. Potency is read from the fitted curve at half-maximal effect.

SMILES	GPT2 inh	HEK293 tox	NPR1 antag	NIH3T3 tox	FLuc inh	NPR1 antag cnf	NPR2 antag	FLuc counter	GloSensor ctrl
C=CCNC(=O)c1cn2c(n1)CN(C(C)=O)CC2	3%[88.5 µM]	-8%[230 µM]	nt	-7%[174 µM]	nt	nt	nt	nt	nt
COc1ccc(NC(=O)c2cccc3c2CCN3C(=O)Nc2ccc(F)cc2)cc1	i	?	2%	-12%	?	nt	nt	nt	nt
Cc1nn(Cc2ccccc2)c(C)c1[C@@H]1C=C[C@@H](NS(=O)(=O)c2cccs2)C1	5%[88.5 µM]	?	?	?	i	?	?	-2%[86.2 µM]	?
C[S+](=O)([O-])CCn1ncc2cc(OCc3cccc(-c4ccc(Cl)cc4)c3)ccc21	?	?	?	?	i	31µM*	31µM*	?	35µM*
COc1ccc(-c2noc(CC3CCN(C(=O)c4ccc(OC)nc4OC)CC3)n2)cc1	-5%	20µM*	4µM*	?	i	5.4µM*	8.6µM*	2%	6.1µM*
CC1(CCCCc2ccccc2)COc2ccc(C(=O)N3CC(O)C3)cc2N1 (centres undefined)	-8%[88.5 µM]	?	35µM*	?	i	40µM*	35µM*	1%[86.2 µM]	31µM*
COc1nccc(N2CCC(CC(=O)N(C)CCCc3c(C)nn(C)c3C)CC2)n1	-7%	?	11µM*	?	i	22µM*	?	1%	19µM*
COc1ccc(CN2C(=O)[C@@H]3C[C@@H](CN3C3CCC3)Oc3ccccc32)cc1	i	?	?	32µM*	i	-27%[86.2 µM]	?	-19%[86.2 µM]	0%[86.2 µM]
CC(C)CCC(=O)N1CC(c2nnc(-c3ccncc3)o2)C2(CCOCC2)C1 (centres undefined)	i	-2%	1%	-2%	i	nt	nt	nt	nt
CNC(=O)CCn1ncc2cc(OCc3ccccc3-c3cnn(C)c3)ccc21	1%[88.5 µM]	?	1%[70.6 µM]	?	i	nt	nt	nt	nt
COc1ccc(C(=O)N[C@H]2CO[C@H]3[C@@H]2OC[C@H]3OC(=O)Nc2ccccc2)cc1	i	63µM*	32µM*	?	i	40µM*	35µM*	-9%[86.2 µM]	35µM*
Cc1noc(C)c1S(=O)(=O)N1CCCC(CO)CCNC(=O)CC1 (centres undefined)	2%	3%	-3%	-4%	i	nt	nt	nt	nt
CC1CCN(CC2CCCCCN2C(=O)CC2CCCC2)CC1 (centres undefined)	i	-24%	0%	-20%	i	nt	nt	nt	nt
COCC1CN(C(=O)CCc2cccc(OC)c2)CC12CCOCC2 (centres undefined)	i	12%	-3%	3%	i	nt	nt	nt	nt
CCc1ccc(C(=O)NCCn2ccn3nc(-c4ccc(F)cc4)cc3c2=O)cc1	i	-22%	7%	-18%	i	nt	nt	nt	nt
CCOc1ccc(C(O)Cn2ccn3nc(-c4ccccc4C)cc3c2=O)cc1 (centres undefined)	i	35µM*	13µM*	?	i	17µM*	?	0%	11µM*
CC1=C[C@@H](CNCc2cccnc2)[C@H](C(C)C)C[C@H]1Cc1nnc(-c2ccncc2)o1	2%[88.5 µM]	?	-15%[70.6 µM]	?	i	nt	nt	nt	nt
N[C@@H](CCNCc1ccc(Cl)cc1)C(=O)N1CCCCC1	2%	nt	nt	nt	nt	nt	nt	nt	nt
O=C(Cc1c[nH]c2ncc(-c3cccc(CO)c3)cc12)NCc1cccnc1	3%[88.5 µM]	-22%[172 µM]	-9%[70.6 µM]	?	i	nt	nt	nt	nt
CN1CC(=O)N(c2cccnc2)Cc2c1ncnc2N1CCC(O)CC1	i	i	-16%[70.6 µM]	i	i	nt	nt	nt	nt
O=C(NCc1ccccc1)c1nc2c(o1)CCN(Cc1ccc(F)c(Cl)c1)CC2	-6%[88.5 µM]	?	22µM*	45µM*	i	28µM*	28µM*	-2%[86.2 µM]	20µM*
O=C(COc1ccc(Cl)cc1)N1CCC(Cc2nc(-c3ccccc3)no2)CC1	i	40µM*	14µM*	?	i	12µM*	14µM*	-2%	12µM*
Cc1ccc(C(=O)N2CCN(c3cc(-c4cccs4)[nH]n3)CC2)c(C)c1	i	45µM*	?	7.9µM*	i	27µM*	24µM*	4%	27µM*
CC(C)n1cc(CN2CCCC23CCN(c2ccc(C(F)(F)F)cn2)CC3)cn1	4%	?	?	?	i	nt	nt	nt	nt
O=C(c1ccc2[nH]ccc2c1)N1CCC2(CC1)N=C(c1ccc(Br)cc1)NO2	i	?	11µM*	?	i	24µM*	14µM*	-10%	11µM*
CCN1c2cc(C(=O)Nc3cccc(F)c3)ccc2C(=O)N2CCCCCC21 (centres undefined)	i	?	-2%	?	i	nt	nt	nt	nt

Source: PubChem BioAssay
